Experimental findings from PubChem BioAssay (NCATS) are described below.

Records with an inconclusive call do not appear. The source made the active and inactive calls. Calls come from the whole dose curve; as a rule, active = well fitted curve in the direction sought with a large enough effect; inconclusive = small, poorly fitted or top-dose-only effect, or another doubt; inactive = no such curve, though single readings can be large; an effect the other way counts as inactive or inconclusive.

For test [1], the target named is Nuclear receptor subfamily 1 group I member 3 (Homo sapiens) (UniProt Q14994). Briefly: qHTS for Constitutive Androstane Receptor (CAR) Antagonist screened against the NCATS CANVASS Library (AID 1347372).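 Note: cells stimulated with 50 nM CITCO agonist so inhibition reflects antagonism.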 The note with it: HepG2-hCAR-CYP2B6 luciferase, CITCO-stimulated antagonist mode; series mostly up to 46.1 µM. The procedure, abridged:
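Cells were seeded and left 4hr to attach, then received compound at 11 concentrations and 50 nM CITCO. Following 24hr incubation, fluorescence viability and luciferase luminescence were read sequentially.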

For test [2] the target is unchanged. The test can be described thus: qHTS for Constitutive Androstane Receptor (CAR) Agonist screened against the NCATS CANVASS Library (AID 1347373).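 Note: every well also contained 1.5 µM PK11195 alongside the test compound.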 Note: potency is the fitted concentration of half-maximal effect. The conditions noted are these: HepG2-hCAR-CYP2B6 luciferase reporter, ONE-Glo luminescence; series mostly up to 46.1 µM. The procedure, abridged: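 Agonist mode with 1.5uM PK11195 present: compounds for 24hr on HepG2-hCAR-CYP2B6 cells. CellTiter-Fluor fluorescence (ex 405, em 540 nm) gives viability; ONE-Glo luminescence reports CAR activation.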

The nature of test [3]: qHTS for Hypoxia signaling pathway (HIF-1) antagonists against the NCATS CANVASS Library (AID 1347374).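 Note: HRE-bla ME-180 cells stimulated with cobalt chloride to stabilize HIF-1alpha; nearly all actives have a fitted effect of over 60% in size.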 The conditions noted are these: HRE-bla ME-180 cells, HIF-1 beta-lactamase reporter, CoCl2; series mostly up to 38.3 µM. The procedure, abridged: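 Antagonism scored as loss of CoCl2-driven (60 uM stock added) HRE beta-lactamase signal, read by CCF4 FRET at 460/530 nm. Compounds were tested in an 11-point series on ME-180 reporter cells for 17 hrs at 37C, with parallel CellTiter-Glo cytotoxicity.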

Test [4] is described as follows: qHTS for Hypoxia signaling pathway (HIF-1) agonists against the NCATS CANVASS Library (AID 1347375). The note with it: HRE-bla ME-180 cells, HIF-1 beta-lactamase reporter, 17 h; series mostly up to 38.3 µM. The method in brief:
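Beta-lactamase reporter under HRE control in ME-180 cells; compounds (11-point qHTS series) added after 5 hrs plating, then 17 hrs at 37C. FRET substrate read after 2 hr; same-well CellTiter-Glo luminescence gave viability and normalization.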
For orientation: Quantitative high-throughput screening tests each substance at several concentrations.

Test [5] is described as follows: 10-beta competent E. coli microbial cell viability qHTS against the NCATS CANVASS Library (AID 1347376). The conditions noted are these: E. coli 10-beta viability, BacTiter-Glo ATP luminescence, overnight; series mostly up to 46.1 µM. The method in brief: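 Read-out: BacTiter-Glo ATP luminescence, taken 20 min after reagent addition. Beforehand, 10-beta competent E. coli at 0.2 OD had been incubated overnight at 37C with compounds at 11 concentrations.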

A short description of test [6]: DH5-alpha competent E. coli microbial cell viability qHTS against the NCATS CANVASS Library (AID 1347377). The note with it: BacTiter-Glo ATP luminescence, overnight; series mostly up to 46.1 µM. The procedure, abridged: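 Bacterial viability as ATP-dependent luminescence (BacTiter-Glo), read after overnight 37 °C exposure of DH5-alpha competent E. coli to compounds in 11-point titration.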

The nature of test [7]: qHTS for H2AX Agonists against the NCATS CANVASS Library (AID 1347378).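 Note: phospho-H2AX S139 level in CHO-K1 lysates by TR-FRET emission ratio.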 The note with it: CHO-K1 H2AX phosphorylation, HTRF TR-FRET, 3 h; series mostly up to 76.9 µM. The method in brief:
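Signal is the 665/620 nm emission ratio from europium cryptate and d2 antibody pair, rising with S139-phosphorylated H2AX. CHO-K1 cells saw test agents for 3 hr at 37C; detection ran 24 hr at room temperature.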

The nature of test [8]: qHTS for Antimalaria activity screened against the NCATS CANVASS Library (AID 1347380). Note: nearly all actives have a fitted effect of over 40% in size. Note: potency is the fitted concentration of half-maximal effect. The note with it: P. falciparum Dd2 growth, SYBR Green fluorescence, 72 h; series mostly up to 57 µM. The procedure, abridged:
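SYBR Green fluorescence at 485/535 nm was read 18 hr after lysis. This followed a 72 hr incubation at 37C in 5% O2, 5% CO2 of Dd2-infected erythrocytes (0.3% parasitemia, 2.5% final hematocrit) with compounds titrated over 11 concentrations.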

Test [9] in a line: Inflammasome Signaling qHTS Counterscreen: IL-1-beta AlphaLISA counterscreen against the NCATS CANVASS Library (AID 1347381).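 Note: cell-free check with purified IL-1β in medium and no THP-1 cells.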 The conditions noted are these: Purified IL-1beta AlphaLISA signal interference counterscreen; series mostly up to 57.5 µM. The procedure, abridged:
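Purified IL-1-beta (4 pg/well) + compound, 11-pt conc. series; acceptor beads 6 ug/mL + biotin-Ab 0.6 nM final, 1 h RT; SA-donor 24 ug/ml final, 30 min dark RT; read ex 680/em 615.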

A short description of test [10]: Cytotoxicity qHTS for assessment of Hepg2 cells membrane integrity screened against the NCATS CANVASS Library (AID 1347387). The conditions noted are these: HepG2 LDH release (CytoTox-ONE) fluorescence, 5 h; series mostly up to 46.1 µM. The procedure, abridged:
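Membrane damage quantified as fluorescent LDH-release signal (ex 560, em 590 nm) in HepG2 cells treated 5 hr at 37C. qHTS format, 11 concentrations spanning 0.59 nM - 46 uM final, cells plated at 2000 per well the night before.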

Test [11] can be described thus: qHTS for Activators of p53 Stress Response Pathway screened against the NCATS CANVASS Library (AID 1347388). The note with it: p53RE-bla HCT-116, beta-lactamase reporter, 16 h; series mostly up to 46.1 µM. The procedure, abridged: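 p53RE-bla HCT-116 cells (4000/well) were plated 5 h at 37C, exposed to compounds for 16 h at 37C over an 11-point concentration series, then loaded with CCF4 for 2 h at room temperature; 460/530 nm emission ratio read.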

Test [12] can be described thus: qHTS assay for small molecule disruptors of mitochondrial membrane potential screened against the NCATS CANVASS Library (AID 1347389). Note: nearly all actives have a fitted effect of over 60% in size. The conditions noted are these: HepG2 mitochondrial membrane potential, m-MPI red/green ratio, 1.5 h; series mostly up to 46.1 µM. The method in brief:
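Mitochondrial membrane potential in HepG2: 1 h compound treatment (11-point concentration series), 30 min m-MPI dye at 37C, then dual fluorescence of J-aggregates (ex 540/em 590) and monomers (ex 490/em 535); lower red/green ratio indicates depolarization.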

A short description of test [13]: Secretion counterscreen for inhibitors of the SERCaMP assay screened against the NCATS CANVASS Library (AID 1347390).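 Note: light from luciferase secreted into medium read as a measure of general secretion.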 The note with it: SH-SY5Y constitutive GLuc secretion, luminescence, 20 h; series mostly up to 76.6 µM. The method in brief: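 Natural products are titrated in an 11-point series up to 77 uM onto SH-SY5Y-GLuc STOP cells for 20 h. Secreted reporter activity is measured as coelenterazine-driven luminescence, with Brefeldin A on each plate.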
On the technique in general: The purpose of a counterscreen is to sort out artefacts and off-target activity.

Test [14] in a line: qHTS for activators of Nrf2/ARE signaling pathway screened against the NCATS CANVASS Library (AID 1347391). Note: nearly all actives have a fitted effect of over 60% in size. Note: potency is the fitted concentration of half-maximal effect. The conditions noted are these: ARE-bla HepG2, beta-lactamase reporter, 16 h; series mostly up to 91.4 µM. The procedure, abridged: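 Eleven-point qHTS, 16 h treatment of HepG2 cells carrying an ARE-driven beta-lactamase reporter; CCF4 ratio read (405 nm excitation, 460 and 530 nm emission), with CellTiter-Glo ATP luminescence for viability.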

Test [15] in a line: qHTS for activators of dead-cell proteases activity screened against the NCATS CANVASS Library (AID 1347392).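 Note: luminescence from protease leaking out of membrane-damaged cells cleaving impermeant substrate; rising signal means more cytotoxicity.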 The conditions noted are these: HepG2 cytotoxicity, dead-cell protease luminescence, 5 h; series mostly up to 46.1 µM. The method in brief:
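Cytotoxicity in HepG2 cells was assessed by released protease cleaving AAF-aminoluciferin, with luminescence as signal. Exposure lasted 5 h at 37C across an 11-point series.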

Test [16] can be described thus: qHTS for inhibitors of ER calcium dysfunction: SERCaMP assay screened against the NCATS CANVASS Library (AID 1347393). Note: nearly all actives have a fitted effect of over 40% in size. Note: potency is the fitted concentration of half-maximal effect. The conditions noted are these: SH-SY5Y GLuc-SERCaMP (Gaussia luciferase released on ER calcium loss) secretion, thapsigargin, luminescence; series mostly up to 76.6 µM. The method in brief:
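qHTS in SH-SY5Y reporter cells: 16 h compound pretreatment, 4 h thapsigargin, then secreted Gaussia luciferase measured by luminescence.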

Test [17] is described as follows: Vero-766 cells viability qHTS against the NCATS CANVASS Library: Counterscreen for Zika virus inhibition assay (AID 1347394). Note: nearly all actives have a fitted effect of over 60% in size. The conditions noted are these: Vero 766 viability, CellTiter-Glo luminescence, 72 h; series mostly up to 46.1 µM. The procedure, abridged:
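Counterscreen for toxicity: Vero 766 cells exposed 72 h to an 11-point compound series, viability by CellTiter-Glo.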

Test [18] can be described thus: Viability qHTS for inhibitors of the SERCaMP assay screened against the NCATS CANVASS Library (AID 1347400). Note: nearly all actives have a fitted effect of over 70% in size. The conditions noted are these: SH-SY5Y SERCaMP cells viability, CellTiter-Glo, 48 h; series mostly up to 92.2 µM. The procedure, abridged:
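CellTiter-Glo luminescence measured cytotoxicity after 48 h at 37C of compound treatment (11-point series). Cells were SH-SY5Y-GLuc SERCaMP MJH297 derivatives, seeded at 1000 per well 4 h beforehand.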

Test [19] in a line: qHTS for Inflammasome Signaling Inhibitors: IL-1-beta AlphaLISA screen against the NCATS CANVASS Library (AID 1347379).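 Note: human THP-1 cells primed with LPS then triggered with ATP.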 The conditions noted are these: THP-1 LPS/ATP, IL-1B AlphaLISA secretion, 16 h; series mostly up to 57.5 µM. The procedure, abridged: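 Secreted IL-1B from human THP-1 cells quantified by AlphaLISA 16 hr after compound addition (final up to 57.5 uM). A 1 hr compound pretreatment preceded inflammasome activation with 250 ng/mL LPS plus 1.25 mM ATP (final).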

Test [20] in a line: qHTS for inhibitors of Wild type Zika virus screened against the NCATS CANVASS Library (AID 1347396).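 Note: ATP luminescence of surviving cells so rescue from viral cell killing.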 The note with it: Vero cells, Zika virus CPE, CellTiter-Glo, 72 h; series mostly up to 91 µM. The method in brief:
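Using ATP-based luminescence (CellTiter Glo), this screen scores rescue of Vero 766 cells from wild-type Zika killing at 72 h post-infection. Compounds are tested in a concentration series.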

Nuclear receptor subfamily 1 group I member 3 (Homo sapiens), sequence (Q14994 whole entry, looked up): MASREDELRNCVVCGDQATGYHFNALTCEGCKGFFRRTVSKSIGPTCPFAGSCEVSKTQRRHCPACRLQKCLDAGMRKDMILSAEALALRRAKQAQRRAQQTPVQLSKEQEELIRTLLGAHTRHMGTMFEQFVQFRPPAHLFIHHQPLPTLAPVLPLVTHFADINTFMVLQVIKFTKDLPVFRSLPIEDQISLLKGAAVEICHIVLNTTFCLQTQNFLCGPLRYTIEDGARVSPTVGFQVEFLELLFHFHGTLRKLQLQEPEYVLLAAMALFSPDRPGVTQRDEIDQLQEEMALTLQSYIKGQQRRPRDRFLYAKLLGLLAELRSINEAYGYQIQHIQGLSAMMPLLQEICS

For the compound `CC(=O)O[C@H]1C[C@@]2(C)[C@@H](CC[C@H]3[C@@]4(C)C=CC(=O)[C@@H](C)[C@@H]4[C@H](OC(C)=O)C(=O)[C@@]32C)/C1=C(\CCC=C(C)C)C(=O)O`, the compound was classed as inactive in [1], in test [3], in test [4], in test [5], in test [7] and in test [9]. Besides, the result in [10], in [11], in test [12], in test [13], in [15] and in test [17] was inactive. In addition, in [18], the call was inactive. The Potency result in [2] was “inactive”. Moreover, in test [6], the outcome was “inactive [at 46.1 µM]”. For the same compound, the Potency is 10.6 µM (active) in [8], 20.9 µM (active) in [14] and 30.5 µM (active) in test [16].

As for `O=C(/C=C/C=C/c1ccc2c(c1)OCO2)N1CCCCC1`, the outcome in test [1], in [5], in test [6], in test [7], in [19] and in test [9] was inactive. The result in test [10], in test [11], in test [12], in test [15], in test [17] and in [20] was inactive. The result in [18] was inactive. Further, the Potency was 4.14 µM (active) in test [2] and 60.5 µM (active) in [16]. The Potency result in test [8] and in [14] was “inactive” in each case.

Regarding `C/C(=C\CC/C(C)=C/CC[C@]1(C)CCc2cc(O)cc(C)c2O1)CC/C=C(\C)C(=O)O`, the compound was classed as inactive in [1], in test [4], in test [5], in test [7], in test [19] and in test [9]. Also, the result in test [10], in test [12], in test [13], in test [15] and in [18] was inactive. The Potency entry in [2], in [14] and in [16] was “inactive” throughout.

As for `CC(C)c1ccc2c(c1)CCC1[C@](C)(C(=O)O)CCC[C@]21C` (some centres not stated), the compound was classed as inactive in test [1], in [3], in test [4], in [5], in test [6] and in test [7]. The call in test [19], in test [9], in test [10], in [11], in test [12] and in [13] was inactive. The outcome in test [15], in test [17], in [20] and in test [18] was inactive. Also, the Potency result in test [8] and in test [16] was “inactive” throughout.
